Records with an inconclusive call do not appear. Calls of active or inactive are those of the source. Calls follow the shape of the dose curve; as a rule, active = well fitted cell-killing curve with a large enough effect; inconclusive = small, poorly fitted or top-dose-only effect, or effect the other way; inactive = no such curve, though single readings can be large or run the other way.
The compounds below were run on Hek293T (assay: Confirmatory qHTS for gynecologic anti-cancer compounds from libraries of approved drugs and bioactive compounds). Details: gynecologic cancer cell panel viability, ATPlite luminescence, 48 h; series mostly up to 57.6 µM.
Procedure, shortened: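 IC50 values derive from an ATPlite ATP-content luminescence assay following 48 h treatment at 37 C. Each compound ran as an 11-concentration, threefold series (57.5 uM to 0.977 nM); HEK 293T served as control line for selectivity index.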
Also: nearly all actives have a fitted effect of over 55% in size.
Potency is read from the fitted curve at half-maximal effect.

Row | Structure (SMILES) | Potency
1 | CCC1C(=O)N(C)c2cnc(Nc3ccc(C(=O)NC4CCN(C)CC4)cc3OC)nc2N1C1CCCC1 (stereo unspecified) | 0.0193 µM (active)
2 | FC(F)(F)c1ccc(/C=C/c2nc(COc3ccc(CCCCn4ccnn4)cc3)co2)cc1 | 0.0193 µM (active)
3 | Cc1csc(NC(=O)c2sc3nc4c(c(C(F)(F)F)c3c2N)CCC4)n1 | 0.769 µM (active)
4 | Cc1ccc(C(N)=O)cc1Nc1nccc(-c2cn(C(C)C)c3cnccc23)n1 | 13.7 µM (active)
5 | COc1cccc2c1C(=O)c1c(O)c3c(c(O)c1C2=O)C[C@@](O)(C(=O)CO)C[C@@H]3O[C@H]1C[C@H](N)[C@H](O[C@@H]2CCCCO2)[C@H](C)O1 | 10.9 µM (active)
6 | COc1cc(Nc2ncc3c(n2)-c2ccc(Cl)cc2C(c2c(F)cccc2OC)=NC3)ccc1C(=O)O | inactive
7 | Cc1ccc(-n2[nH]c(C)c(N=Nc3cccc(-c4cccc(C(=O)O)c4)c3O)c2=O)cc1C | inactive
8 | CCCC(Nc1nc(-c2ccc(NC(=O)NCC)c(OC)c2)ncc1C)c1cccnc1 (stereo unspecified) | inactive
9 | COc1cc(Nc2ncc(F)c(Nc3ccc4c(n3)N(COP(=O)(O)O)C(=O)C(C)(C)O4)n2)cc(OC)c1OC | inactive
10 | Cc1ccc(C(=O)Nc2cccc(C(F)(F)F)c2)cc1-c1ccc2nc(NCCN3CCOCC3)ncc2c1 | 19.3 µM (active)
11 | Cc1ccn(-c2ccc(-c3ncco3)cc2)c(=O)c1-c1ccc2nc(N)ncc2c1 | inactive
12 | Nc1ccc(C(=O)Nc2cccc(-c3nc(N4CCOCC4)c4oc5ncccc5c4n3)c2)cn1 | inactive
13 | CN1CCCC(n2nc(Cc3ccc(Cl)cc3)c3ccccc3c2=O)CC1 (stereo unspecified) | 17.2 µM (active)
14 | COc1cccc2c1C(=O)c1c(O)c3c(c(O)c1C2=O)C[C@@](O)(C(=O)CO)C[C@@H]3O[C@H]1C[C@H](N)[C@H](O)[C@H](C)O1 | 3.85 µM (active)
15 | CC(C)(C(=O)NCC(F)(F)C(F)(F)F)C(=O)NC1C(=O)Nc2ccccc2-c2ccccc21 (stereo unspecified) | inactive
16 | COc1ccc2c(c1OC)C(=O)O[C@@H]2[C@H]1c2c(cc3c(c2OC)OCO3)CCN1C | inactive
17 | CS(=O)(=O)c1ccc(C(=O)Nc2ccc(Cl)c(-c3ccccn3)c2)c(Cl)c1 | inactive
18 | COc1cc2nccc(Oc3ccc(NC(=O)Nc4cc(C)on4)c(Cl)c3)c2cc1OC | inactive

Row | Structure (SMILES) | Potency
19 | CCOc1cc2ncc(C#N)c(Nc3ccc(F)c(Cl)c3)c2cc1NC(=O)/C=C/CN(C)C | 15.3 µM (active)
20 | O=c1c(-c2ccc(O)cc2)coc2cc(O)cc(O)c12 | inactive
21 | Cc1ccc(C(=O)Nc2ccc(CN3CCN(C)CC3)c(C(F)(F)F)c2)cc1C#Cc1cnc2[nH]ncc2c1 | 21.7 µM (active)
22 | CN1CCN(c2cccc(Nc3nc4c(-c5ccc(S(C)(=O)=O)cc5)cccn4n3)c2)CC1 | inactive
23 | COc1cc2c(Nc3ccc(NC(=O)c4ccccc4)cc3)ncnc2cc1OCCCN1CCOCC1 | 24.3 µM (active)
24 | CCN[C@H]1C[C@H](C)S(=O)(=O)c2sc(S(N)(=O)=O)cc21 | inactive
25 | COc1ccc2c(c1)c(CC(=O)O)c(C)n2C(=O)c1ccc(Cl)cc1 | inactive
26 | CC(C)Nc1cc(-c2c[nH]c(C(=O)N[C@H](CO)c3cccc(Cl)c3)c2)c(Cl)cn1 | inactive
27 | O=C(c1ccc(/C=C/c2n[nH]c3ccccc23)cc1)N1CCNCC1 | 21.7 µM (active)
28 | CCN1CCN(Cc2ccc(Nc3ncc(F)c(-c4cc(F)c5nc(C)n(C(C)C)c5c4)n3)nc2)CC1 | inactive
29 | C[C@@H](Oc1cc(-c2cnn(C3CCNCC3)c2)cnc1N)c1c(Cl)ccc(F)c1Cl | 21.7 µM (active)
30 | CCN(CC)CCOc1ccc(/C(=C(\Cl)c2ccccc2)c2ccccc2)cc1 | 126 µM (active)
31 | Cc1[nH]c2ccccc2c1CCNCc1ccc(/C=C/C(=O)NO)cc1 | 0.193 µM (active)
32 | O=C(c1ccc(F)c(F)c1Nc1ccc(I)cc1F)N1CC(O)([C@@H]2CCCCN2)C1 | 24.3 µM (active)
33 | COc1cc2c(Oc3ccc(-c4cnc(Nc5ccc(F)cc5)n(C)c4=O)cc3F)ccnc2cc1OCCCN1CCOCC1 | 15.3 µM (active)
34 | NC(=O)Nc1cc(-c2cccc(F)c2)sc1C(=O)NC1CCCNC1 (stereo unspecified) | 0.273 µM (active)
35 | CC[C@@]1(O)C(=O)OCc2c1cc1n(c2=O)Cc2cc3cc(O)ccc3nc2-1 | 0.385 µM (active)
36 | COc1cc(N2CCC(N3CCN(C)CC3)CC2)ccc1Nc1ncnc(Nc2ccccc2S(=O)(=O)C(C)C)n1 | 21.7 µM (active)
